Among the test systems are DU-145 prostate; K-562 leukemia; MALME-3M melanoma; MDA-MB-231 breast; RXF 393 renal; SF-268 CNS; SF-295 CNS; SF-539 CNS; UACC-257 melanoma; M14 melanoma; HCT-15 colon; HT29 colon; SNB-75 CNS; SNB-19 CNS; PC-3 prostate; SK-MEL-5 melanoma; UACC-62 melanoma; LOX IMVI melanoma; SK-MEL-28 melanoma; U251 CNS.
Assay in all cases: NCI-60 one-dose screen, 48 h (100 = growth as untreated, 0 = no growth, -100 = all killed)
Holding throughout (conditions): 10 µM unless noted

Values joined by “and” are separate entries in the source; they are usually repeats but may differ in a detail not shown here. Identical values can stand only once. This is part of a sample that, as a whole, favours compounds with a hit. Of some 83,000 tested, about 20% had one in any assay.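 96-well plates, one dose, 48 hours. Percent growth reported; active if below 10.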 Some compounds were tested as several samples or in several runs, with calls that do not always agree. Active and inactive are the calls of the source.

For `CC(=O)Nc1ccc(S(N)(=O)=O)cc1`, the growth in the test with DU-145 prostate is 111% (inactive) and 113% (inactive); in the test with K-562 leukemia, 102% (inactive) and 110% (inactive); in the test on MALME-3M melanoma, 109% (inactive); in the test with MDA-MB-231 breast, 102% (inactive) and 119% (inactive); in the test on RXF 393 renal it was 115% (inactive); in the test on SF-268 CNS, 105% (inactive) and 115% (inactive). For the same compound, the growth is 93.8% (inactive) and 92.8% (inactive) in the test with SF-295 CNS; 100% (inactive) and 101% (inactive) in the test on SF-539 CNS; 88.6% (inactive) and 94.9% (inactive) with UACC-257 melanoma; 98.6% (inactive) and 103% (inactive) in the test on M14 melanoma; 107% (inactive) and 93.5% (inactive) in the test with HCT-15 colon; 106% (inactive) and 96.8% (inactive) with HT29 colon. Also, the growth in the test on SNB-75 CNS is 107% (inactive) and 92.5% (inactive); in the test with SNB-19 CNS, 98.3% (inactive) and 107% (inactive); in the test on PC-3 prostate, 81.2% (inactive) and 99.1% (inactive); in the test with SK-MEL-5 melanoma it was 93.2% (inactive) and 101% (inactive); in the test with UACC-62 melanoma, 99.8% (inactive); in the test with LOX IMVI melanoma, 98% (inactive) and 92.1% (inactive). Moreover, the growth with SK-MEL-28 melanoma was 107% (inactive) and 110% (inactive).

For `O=C1NC(N/N=C\C(O)C(O)C(O)CO)=N/C1=C/c1ccc(Cl)cc1` (stereo unspecified), the growth in the test with UACC-62 melanoma was 3.82% [100 µM] (active) and -100% [100 µM] (active) and 32.5% [100 µM] (inactive).

Take `CC1CCC2(OC1)OC1CC3C4CC=C5CC(O)CCC5(C)C4CCC3(C)C1C2C` (stereo unspecified): the growth in the test with DU-145 prostate is 107% (inactive); in the test with K-562 leukemia, 97.3% (inactive); with MALME-3M melanoma, 120% (inactive); in the test on MDA-MB-231 breast, 100% (inactive); with SF-268 CNS it was 89.6% (inactive); in the test with SF-295 CNS, 119% (inactive). Further, the growth was 91.2% (inactive) with SF-539 CNS; -3.06% (active) in the test on UACC-257 melanoma; 102% (inactive) with M14 melanoma; 105% (inactive) in the test with HCT-15 colon; 108% (inactive) in the test with HT29 colon; 83% (inactive) in the test with SNB-75 CNS. In addition, the growth is 96.1% (inactive) in the test on SNB-19 CNS; 94.8% (inactive) with U251 CNS; 96.4% (inactive) in the test with PC-3 prostate; 105% (inactive) in the test with SK-MEL-5 melanoma; 90.6% (inactive) with UACC-62 melanoma; 91.2% (inactive) with LOX IMVI melanoma. The growth in the test with SK-MEL-28 melanoma is 115% (inactive).

For the compound `CCN(CCNS(C)(=O)=O)c1ccc(N)c(C)c1`, the growth was 70.4% (inactive) and 123% (inactive) in the test on DU-145 prostate; 27.9% (inactive) and 95.5% (inactive) with K-562 leukemia; 93.6% (inactive) and 119% (inactive) in the test with MALME-3M melanoma; 109% (inactive) and 97.4% (inactive) in the test on MDA-MB-231 breast; 72.4% (inactive) and 78.3% (inactive) in the test on RXF 393 renal; 93.3% (inactive) and 94.9% (inactive) with SF-268 CNS. Besides, the growth in the test with SF-295 CNS is 103% (inactive) and 116% (inactive); in the test with SF-539 CNS, 113% (inactive) and 105% (inactive); with UACC-257 melanoma, 89.7% (inactive); in the test with M14 melanoma, 108% (inactive) and 98.6% (inactive); with HCT-15 colon, 71.5% (inactive) and 106% (inactive); in the test on HT29 colon, 87.8% (inactive). The growth in the test on SNB-75 CNS is 128% (inactive) and 95.5% (inactive); in the test on SNB-19 CNS it was 101% (inactive) and 109% (inactive); in the test with PC-3 prostate it was 86.7% (inactive) and 78.7% (inactive); in the test with SK-MEL-5 melanoma, 81.1% (inactive) and 98.4% (inactive); with UACC-62 melanoma, 71.4% (inactive) and 82.2% (inactive); with LOX IMVI melanoma, 52.9% (inactive) and 68.4% (inactive). For the same compound, in the test with SK-MEL-28 melanoma, the growth is 80.2% (inactive) and 104% (inactive).

`CC1CCC(C(C)C)C(NNC(N)=O)C1` (stereo unspecified): the growth in the test with DU-145 prostate was 106% (inactive); with K-562 leukemia, 101% (inactive); in the test with MALME-3M melanoma, 110% (inactive); in the test with MDA-MB-231 breast, 97.5% (inactive); in the test with RXF 393 renal, 101% (inactive); in the test on SF-268 CNS it was 106% (inactive). For the same compound, the growth in the test with SF-295 CNS is 103% (inactive); with SF-539 CNS, 110% (inactive); in the test with UACC-257 melanoma, 87.3% (inactive); in the test with M14 melanoma it was 106% (inactive); in the test with HCT-15 colon it was 112% (inactive); in the test with HT29 colon, 102% (inactive). For the same compound, the growth with SNB-75 CNS was 102% (inactive); in the test on SNB-19 CNS, 98.4% (inactive); with PC-3 prostate, 86.2% (inactive); in the test with SK-MEL-5 melanoma, 102% (inactive); in the test on LOX IMVI melanoma, 100% (inactive); in the test on SK-MEL-28 melanoma it was 120% (inactive).

For `Brc1ccc(SSc2ccc(Br)cc2)cc1`, the growth in the test on DU-145 prostate is 93.6% (inactive); in the test with K-562 leukemia it was 89.9% (inactive); with MALME-3M melanoma, 74.8% (inactive); in the test with RXF 393 renal it was 74.6% (inactive); with SF-268 CNS, 58.9% (inactive); in the test with SF-295 CNS it was 52.2% (inactive). Further, the growth with SF-539 CNS is 56.1% (inactive); with UACC-257 melanoma, 97.7% (inactive); with M14 melanoma it was 68.7% (inactive); in the test on HCT-15 colon it was 77.3% (inactive); with HT29 colon, 97.2% (inactive); with SNB-75 CNS it was 77.2% (inactive). The growth was 87.9% (inactive) in the test on SNB-19 CNS; 39.7% (inactive) in the test on PC-3 prostate; 54.7% (inactive) in the test with SK-MEL-5 melanoma; 96.9% (inactive) in the test on UACC-62 melanoma; 3.5% (active) in the test with LOX IMVI melanoma; 97.6% (inactive) in the test with SK-MEL-28 melanoma.

With `ClCCOCCOc1ccc(C2CCCCC2)cc1`, the growth in the test on DU-145 prostate was 102% (inactive); with K-562 leukemia it was 118% (inactive); in the test with MDA-MB-231 breast it was 103% (inactive); in the test on RXF 393 renal it was 101% (inactive); in the test on SF-268 CNS, 109% (inactive); in the test on SF-295 CNS, 97.1% (inactive). The growth is 102% (inactive) in the test with SF-539 CNS; 91.2% (inactive) with UACC-257 melanoma; 108% (inactive) in the test on M14 melanoma; 105% (inactive) with HCT-15 colon; 106% (inactive) in the test on HT29 colon; 98.2% (inactive) in the test on SNB-75 CNS. The growth is 98.4% (inactive) with SNB-19 CNS; 101% (inactive) in the test with PC-3 prostate; 98.8% (inactive) with SK-MEL-5 melanoma; 98.6% (inactive) with UACC-62 melanoma; 107% (inactive) in the test on LOX IMVI melanoma; 102% (inactive) with SK-MEL-28 melanoma.

Consider `Cc1ccc(=O)[nH]n1`, for which the growth in the test with DU-145 prostate was 101% (inactive) and 116% (inactive); in the test with K-562 leukemia, 99.7% (inactive) and 97.2% (inactive); in the test on MALME-3M melanoma it was 112% (inactive) and 106% (inactive); in the test with MDA-MB-231 breast, 118% (inactive); in the test on RXF 393 renal, 105% (inactive); in the test with SF-268 CNS it was 99.4% (inactive) and 103% (inactive). Moreover, the growth was 113% (inactive) and 101% (inactive) with SF-295 CNS; 110% (inactive) and 109% (inactive) in the test on SF-539 CNS; 101% (inactive) and 94.1% (inactive) in the test on UACC-257 melanoma; 111% (inactive) and 110% (inactive) in the test on M14 melanoma; 110% (inactive) and 105% (inactive) in the test on HCT-15 colon; 108% (inactive) and 99.5% (inactive) in the test on HT29 colon. In addition, the growth is 108% (inactive) and 103% (inactive) with SNB-75 CNS; 93.9% (inactive) with SNB-19 CNS; 96.3% (inactive) and 92% (inactive) with PC-3 prostate; 101% (inactive) and 105% (inactive) in the test with SK-MEL-5 melanoma; 106% (inactive) and 104% (inactive) in the test with UACC-62 melanoma; 94.7% (inactive) and 107% (inactive) in the test on LOX IMVI melanoma. For the same compound, in the test on SK-MEL-28 melanoma, the growth is 111% (inactive) and 115% (inactive).

The values are drawn from PubChem BioAssay (NCI).
